Experimental data published in PubChem BioAssay (NCATS).
Inconclusive results are not listed. The source made the active and inactive calls. Calls follow the shape of the dose curve; as a rule, active = well fitted curve in the direction sought with a large enough effect; inconclusive = small, poorly fitted or top-dose-only effect, or another doubt; inactive = no such curve, though single readings can be large; an effect the other way counts as inactive or inconclusive.

Key:
[1] = biological target: Glutathione peroxidase 1 (Homo sapiens) (UniProt P07203); experiment: Primary qHTS Assay for Inhibitors of Recombinant Selenoprotein Glutathione Peroxidase 1 (GPX1) (AID 1845191); also: nearly all actives have a fitted effect of over 65% in size; also: potency is read from the fitted curve at half-maximal effect; as to activity, negative = inhibition: % is scaled to controls: 0 for no effect and ±100 for the full control effect
In short: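 NADPH consumption tracked by fluorescence at 340/450 nm between t=0 and t=15 min, room temperature. Final mix: 10 nM GPX1, 100 nM glutathione reductase, 1 mM GSH, 0.5 mM NADPH, 0.5 mM cumene hydroperoxide, 0.01% BSA; 30 min compound–enzyme preincubation.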

[2] = biological target: Phospholipid hydroperoxide glutathione peroxidase GPX4 (Homo sapiens) (UniProt P36969); experiment: Primary qHTS Assay for Inhibitors of Recombinant Selenoprotein Glutathione Peroxidase 4 (GPX4) (AID 1845192); also: nearly all actives have a fitted effect of over 65% in size; also: potency is read from the fitted curve at half-maximal effect; as to activity change, negative = inhibition: series mostly up to about 50 µM; % is scaled to controls: 0 for no effect and ±100 for the full control effect
In short: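 NADPH consumption followed by fluorescence at 340/450 nm, t=0 and after 15 min at room temperature. Reaction started with cumene hydroperoxide (0.5 mM final) after 30 min compound–GPX4 preincubation; final 200 nM GPX4, 100 nM GR, 1 mM GSH, 0.5 mM NADPH.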

[3] = biological target: Luciferin 4-monooxygenase (Photinus pyralis) (UniProt P08659); experiment: Primary firefly luciferase (FLuc) qHTS assay for identification of artifact compounds. (AID 1845220); also: nearly all actives have a fitted effect of over 60% in size; also: potency is read from the fitted curve at half-maximal effect;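 as to activity change, negative = inhibition: series mostly up to about 54 µM; plate controls were DMSO vehicle for no effect and no enzyme for full effect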
In short: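 Cell-free, 1536-well qHTS. Buffer pH 7.6 with 0.01% Tween-20 and 0.05% BSA; 10 uM D-luciferin, 10 uM ATP; 10 nM P. pyralis luciferase; luminescence after 5 min.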

[4] = Primary fluorescence-based thiol-reactive (MSTI) qHTS assay for identification of artifact compounds. (AID 1845221); also: nearly all actives have a fitted effect of over 65% in size; also: potency is read from the fitted curve at half-maximal effect;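 as to activity change, negative = thiol reactive: series mostly up to about 54 µM; thiol-reactive compounds lower the probe fluorescence signal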
In short: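 Compounds were incubated 1 h at room temperature in the dark with the MSTI probe (4 uM) in PBS pH 7.4, 2% DMSO. Signals were normalized between Acetyl-MSTI and MSTI.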

[5] = test system: Nanoluciferase (engineered Oplophorus gracilirostris luciferase); experiment: Primary Nanoluciferase (NLuc) qHTS assay for identification of artifact compounds. (AID 1845222); also: potency is read from the fitted curve at half-maximal effect;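 as to activity, negative = inhibition: series mostly up to about 54 µM; 0% = DMSO and -100% = no enzyme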
In short: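 Compounds are pinned into diluted (1:55) conditioned medium of NLuc-expressing S16 cells and held 15 min at room temperature protected from light. Nano-Glo substrate follows, and luminescence is read 5 min later.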

[6] = Primary redox qHTS assay for identification of artifact compounds. (AID 1845223);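 also: 0% = DMSO and 100% = reference compound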
In short: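 Redox-cycling detection via DTT (250 uM final) oxidation coupled to Amplex Red (25 uM)/HRP (250 mU/mL) in HBSS. 15 min preincubation plus 30 min after DTT, room temperature. Ex/Em 525/598 nm; 4-parameter Hill fit against DMSO and 10 uM DA3003.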

Phospholipid hydroperoxide glutathione peroxidase GPX4 (Homo sapiens), sequence (P36969 whole entry, looked up): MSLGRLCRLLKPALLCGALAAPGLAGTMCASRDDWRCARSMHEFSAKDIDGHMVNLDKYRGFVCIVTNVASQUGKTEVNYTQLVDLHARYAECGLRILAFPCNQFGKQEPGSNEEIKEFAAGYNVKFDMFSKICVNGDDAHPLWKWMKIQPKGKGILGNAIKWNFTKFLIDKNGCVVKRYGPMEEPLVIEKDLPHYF
Glutathione peroxidase 1 (Homo sapiens), sequence (P07203 whole entry, looked up): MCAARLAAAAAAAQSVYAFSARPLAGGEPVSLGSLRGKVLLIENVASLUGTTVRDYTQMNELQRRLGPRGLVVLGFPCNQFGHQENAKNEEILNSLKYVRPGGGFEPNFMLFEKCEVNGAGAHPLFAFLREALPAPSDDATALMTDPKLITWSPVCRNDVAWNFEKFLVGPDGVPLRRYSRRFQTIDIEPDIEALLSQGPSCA

C[C@@H]1O[C@@H](O[C@H]2[C@H](O)[C@@H](O[C@@H]3O[C@H](CO)[C@@H](O)[C@H](O[C@@H]4O[C@H](CO)[C@@H](O)[C@H](O)[C@H]4O)[C@H]3O)[C@H](O[C@H]3CC[C@@]4(C)C(=CC[C@@H]5C4CC[C@@]4(C)C5C[C@@H]5OC6(CC[C@@](C)(CO[C@@H]7O[C@H](CO)[C@@H](O)[C@H](O)[C@H]7O)O6)[C@@H](C)[C@@H]54)C3)O[C@@H]2CO)[C@H](O)[C@H](O)[C@H]1O (stereo partly drawn)
inactive: activity, negative = inhibition [1] -7.69% [at 9.52 µM] | activity change, negative = inhibition [2] -8.14% [at 9.73 µM] | activity change, negative = inhibition [3] -3.7% [at 11.6 µM] | activity change, negative = thiol reactive [4] 201% [at 11.5 µM] | activity, negative = inhibition [5] -0.894% [at 11.6 µM] | redox activity (% of DA3003) [6] 7.08% [at 11.5 µM]

Cc1noc(-c2ccc(-c3ccc(CC(=O)O)cc3)cc2)c1NC(=O)O[C@H](C)c1ccccc1
inactive: Potency [1] | Potency [2] | Potency [3] | Potency [4] | Potency [6]
active: Potency [5] 10.7 µM

C/C=C(/COC(=O)/C(C)=C/C)C(=O)OC(CC)c1ccc(OC)c(OC)c1 (stereo not drawn)
inactive: Potency [1] | Potency [2] | Potency [3] | Potency [4] | Potency [5] | Potency [6]

CCCOc1ccc(-c2nc(OC)c3ccccc3n2)cc1
inactive: Potency [1] | Potency [2] | Potency [3] | Potency [4] | Potency [5] | Potency [6]

O=C(Nc1ccc(S(=O)(=O)Nc2ccccc2Cl)c(Cl)c1)c1ccccn1
inactive: Potency [1] | Potency [2] | Potency [3] | Potency [4] | Potency [5] | Potency [6]

COc1ccc(-c2cnc(-c3cccc4c3-c3ccccc3C4=O)o2)cc1
inactive: Potency [1] | Potency [2] | Potency [3] | Potency [4] | Potency [5] | Potency [6]

O=C1CCC(=O)N(O)CCCCCNC(=O)CCC(=O)N(O)CCOCCNC(=O)CCC(=O)N(O)CCCCCN1
inactive: Potency [1] | Potency [2] | Potency [3] | Potency [4] | Potency [5] | Potency [6]

N[C@H]1Cc2ccccc2N(O)C1=O
inactive: Potency [1] | Potency [2] | Potency [3] | Potency [4] | Potency [5] | Potency [6]

CCCC(=O)O[C@@H]1[C@@H]2[C@@H](OC(C)=O)[C@]3(C)C(=O)[C@H]4[C@@H](OC(C)=O)C(C)(C)C[C@H]4[C@]3(C)C(=O)[C@@]2(OC(C)=O)C[C@@H]1C
inactive: Potency [1] | Potency [2] | Potency [3] | Potency [4] | Potency [5] | Potency [6]

COC(=O)C1=CO[C@@H](O[C@@H]2O[C@H](CO)[C@@H](O)[C@H](O)[C@H]2O)[C@@H]2[C@@](C)(O)[C@@H](OC(=O)/C=C/c3ccc(O)cc3)C[C@]12O
inactive: Potency [1] | Potency [2] | Potency [3] | Potency [5] | Potency [6]
active: Potency [4] 3.27 µM

CC(=O)N[C@H]1[C@H](O[C@H]2CC[C@@]3(C)C(CC[C@]4(C)C3CC=C3[C@@H]5CC(C)(C)CC[C@]5(C(=O)OC5OCC(O)C(O)C5O)CC[C@]34C)C2(C)C)O[C@H](COC2OC(C)C(O)C(OC3OC(C)C(O)C(O)C3O)C2O)[C@@H](O)[C@@H]1O (stereo partly drawn)
inactive: Potency [1] | Potency [2] | outcome [3] inactive [at 11.6 µM] | activity change, negative = thiol reactive [4] 127% [at 11.5 µM] | activity, negative = inhibition [5] 4.87% [at 11.6 µM] | redox activity (% of DA3003) [6] 3.21% [at 11.5 µM]

CC(C)=CCC[C@](C)(O[C@@H]1O[C@H](CO)[C@@H](O)[C@H](O)[C@H]1O)[C@H]1CC[C@]2(C)[C@@H]1[C@H](O)CC1[C@@]3(C)CC[C@H](O)C(C)(C)C3[C@@H](O[C@@H]3O[C@H](CO)[C@@H](O)[C@H](O)[C@H]3O)C[C@]12C (stereo partly drawn)
inactive: Potency [1] | Potency [2] | Potency [3] | Potency [4] | Potency [5] | Potency [6]

CC/C=C/CC1=C(CCCCC(CCC(=O)O)OC(C)=O)CCC1=O (stereo not drawn)
inactive: Potency [1] | Potency [2] | Potency [3] | Potency [4] | Potency [5] | Potency [6]

CC(C)=CCC[C@](C)(O)[C@H]1CC[C@]2(C)[C@@H]1[C@H](O)CC1[C@@]3(C)CC[C@H](O)C(C)(C)C3[C@@H](O[C@@H]3O[C@H](CO)[C@@H](O)[C@H](O)[C@H]3O[C@@H]3OC[C@@H](O)[C@H](O)[C@H]3O)C[C@]12C (stereo partly drawn)
inactive: Potency [1] | Potency [2] | Potency [3] | Potency [4] | Potency [5] | Potency [6]

C=CC(C)(CC/C=C(\C)C(=O)OC)OC1OC(COC(=O)CC(C)(O)CC(=O)O)C(OC2OC(CO)C(O)C(O)C2O)C(O)C1O (stereo not drawn)
inactive: Potency [1] | Potency [2] | Potency [3] | Potency [4] | Potency [5] | Potency [6]

Nc1ncnc2c1nc(N)n2[C@@H]1O[C@H](CO)[C@@H](O)[C@H]1O
inactive: Potency [1] | Potency [2] | Potency [3] | Potency [4] | Potency [5] | Potency [6]

C=C[C@@H]1[C@H](O[C@@H]2O[C@H](CO)[C@@H](O)[C@H](O)[C@H]2O)OC=C(C(=O)O)[C@H]1CCOC(=O)/C=C/c1ccc(O)c(O)c1
active: Potency [4] 1.3 µM
inactive: Potency [1] | Potency [2] | Potency [3] | Potency [5] | Potency [6]

O=C(NCc1ccc(F)cc1)C(=O)c1c[nH]c2ccccc12
inactive: Potency [1] | Potency [2] | Potency [3] | Potency [4] | Potency [5] | Potency [6]

COc1ccc2nc(S(=O)(=O)Cc3ncc(C)c(OC)c3C)[nH]c2c1
inactive: Potency [1] | Potency [2] | Potency [3] | Potency [4] | Potency [5] | Potency [6]

CCC(C)C(=O)OC1CC(O)C23C4OCC5(C(O)CC2C1(C)C(O)O4)C3C(=O)C(O)C1(C)C(O)(c2ccoc2)CC2OC251 (stereo not drawn)
inactive: Potency [1] | Potency [2] | Potency [3] | Potency [4] | Potency [5] | Potency [6]

C=C[C@@]12COC(=O)C(=C)C1[C@@H](O)[C@H](C(=C)C(=O)OC)[C@@H](OC(=O)C(=C)CO)C2 (stereo partly drawn)
inactive: Potency [1] | Potency [2] | Potency [3] | Potency [5] | Potency [6]
active: Potency [4] 11.6 µM

CC1(CCOC2OC(CO)C(O)C(O)C2O)CCC23OC2(C1)C(O)CC1C(C)(C(=O)O)CCCC13C (stereo not drawn)
inactive: Potency [1] | Potency [2] | Potency [3] | Potency [4] | Potency [5] | Potency [6]

COC(=O)C1(C)c2[nH]c3ccccc3c2CCN1C(=O)CCl (stereo not drawn)
inactive: Potency [1] | Potency [2] | Potency [3] | Potency [4] | Potency [5] | Potency [6]

COc1cc(OC)cc(C(=O)Nc2ccc(Cl)c(-c3nc4ccc(N(C)C)cc4[nH]3)c2)c1
inactive: Potency [1] | Potency [2] | Potency [5] | Potency [6]
active: Potency [3] 8.49 µM | Potency [4] 3.77 µM

CC1(C)CCC[C@]2(C)[C@H]3CC(=O)O[C@]3(C)CC[C@@H]12
inactive: Potency [1] | Potency [2] | Potency [3] | Potency [4] | Potency [5] | Potency [6]

O=C(Nc1nc2ccccc2n1CCc1ccccc1)c1ccccc1
inactive: Potency [1] | Potency [2] | Potency [3] | Potency [4] | Potency [5] | Potency [6]

CCCCCCOc1cc2c(cc1N(C)c1ncc(C(=O)O)cn1)C(C)(C)CCC2(C)C
inactive: Potency [1] | Potency [2] | Potency [3] | Potency [4] | Potency [5] | Potency [6]

COc1ccc(Oc2cc(C)c(-c3csc(NC(=O)c4ccncc4)n3)c(C)c2)cc1
inactive: Potency [1] | Potency [2] | Potency [3] | Potency [4] | Potency [5] | Potency [6]

CO[C@H]1/C=C/[C@@](C)(O)/C=C/C(=O)O[C@H](C)[C@@H](C)CC/C=C/1C
inactive: Potency [1] | Potency [2] | Potency [3] | Potency [4] | Potency [5] | Potency [6]

O=C(O)/C=C/c1cc2c(cc1O[C@@H]1O[C@H](CO)[C@@H](O)[C@H](O)[C@H]1O)OCO2
inactive: Potency [1] | Potency [2] | Potency [3] | Potency [4] | Potency [5] | Potency [6]

CC(=O)OC1C(O)C2C(C)C3=CC(=O)OC3(O)CC2C2(C)CCCC(C)(CO)C12 (stereo not drawn)
inactive: Potency [1] | Potency [2] | Potency [3] | Potency [4] | Potency [5] | Potency [6]

CCCCOC(=O)NC(=O)C1c2ccccc2Oc2ccccc21
inactive: Potency [1] | Potency [2] | Potency [3] | Potency [4] | Potency [5] | Potency [6]

CCCCc1ccc(C(=O)Nc2cc(-c3ccc(Cl)cc3)nn2-c2ccc(Cl)cc2)cc1
inactive: Potency [1] | Potency [2] | Potency [3] | Potency [4] | Potency [5] | Potency [6]

COc1cc(Nc2nc3ccccc3nc2NS(=O)(=O)c2ccc(NC(=O)c3ccc(OC)c(C)c3)cc2)cc(OC)c1
active: Potency [4] 1.68 µM
inactive: Potency [1] | Potency [2] | Potency [3] | Potency [5] | Potency [6]

CC(=O)O[C@@H](CO[C@@H]1O[C@H](CO)[C@H](O)[C@H](O)[C@H]1O)[C@]1(C)C=C2CC[C@@H]3C(C)(C)[C@@H](O)CC[C@@]3(C)[C@@H]2CC1
inactive: Potency [1] | Potency [2] | Potency [3] | Potency [4] | Potency [5] | Potency [6]

COc1c2c(cc3c1-c1c(cc4c(c1OC)OCO4)CC(C)C(C)C3)OCO2 (stereo not drawn)
inactive: Potency [1] | Potency [2] | Potency [3] | Potency [4] | Potency [5] | Potency [6]

O=C(O)c1cccc(S(=O)(=O)N2CCc3ccccc3C2)c1
inactive: Potency [1] | Potency [2] | Potency [3] | Potency [4] | Potency [5] | Potency [6]

COc1ccc(-c2ccc3c(N4CCOCC4)nc(N4CC(C)OC(C)C4)nc3n2)cc1CO (stereo not drawn)
inactive: Potency [3] | Potency [4] | Potency [5] | Potency [6]
active: Potency [1] 18 µM | Potency [2] 22.7 µM
